According to the supplement of paper PMC10849652:
Targets with a hit are over-represented here; the source holds about 7,900 in all. About 0.6% of all pairs of compound and target were hits. Unmarked numbers belong to inactive results.

Assays:
Assay in all cases: log2 fold change, soluble protein after heating vs DMSO (PISA); higher = thermal stabilisation; K562 cells, 10 uM, 30 min; active = over 0.2 and 3.5 SD of the protein, either way, in both replicates (recomputed)
YAE1 = YAE1 (UniProt Q9NRH1)
Sequence of YAE1 (Q9NRH1 whole entry, looked up): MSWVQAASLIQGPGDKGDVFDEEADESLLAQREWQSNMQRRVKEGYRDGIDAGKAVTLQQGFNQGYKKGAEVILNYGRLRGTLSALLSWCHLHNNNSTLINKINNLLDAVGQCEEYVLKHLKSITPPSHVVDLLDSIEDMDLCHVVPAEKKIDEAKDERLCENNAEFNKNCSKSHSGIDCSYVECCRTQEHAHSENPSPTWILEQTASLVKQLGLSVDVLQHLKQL
How it was run: (§1)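 Thermal stability values are relative to control samples and come from duplicates. They are expressed as log2 fold changes. For measurement, K562 cells (2×10^6 cells/mL) received 10 μM compound for 30 min, and aliquots were heated for 3 min over 48°C-58°C, pooled, and extracted at 4°C in PBS with 0.5% NP-40. Soluble protein, the supernatant after 21,000xg for 90 min, was quantified by TMTpro 16plex LC-MS/MS with equalised channel sums.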

YBX1 [1] = biological target: YBX1 (UniProt P67809)
Sequence of YBX1 (UniProt P67809) (P67809 whole entry, looked up): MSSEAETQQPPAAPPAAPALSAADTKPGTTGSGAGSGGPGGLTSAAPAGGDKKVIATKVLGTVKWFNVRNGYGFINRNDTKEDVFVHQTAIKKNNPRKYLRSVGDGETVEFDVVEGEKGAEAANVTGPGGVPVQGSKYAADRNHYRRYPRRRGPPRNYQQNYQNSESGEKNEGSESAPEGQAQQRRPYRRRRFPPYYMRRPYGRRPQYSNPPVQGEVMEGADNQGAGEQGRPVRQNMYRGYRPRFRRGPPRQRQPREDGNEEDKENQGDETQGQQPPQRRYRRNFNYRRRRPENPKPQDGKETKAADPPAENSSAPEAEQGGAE
How it was run: as §1

YES1 = YES1 (UniProt P07947)
Sequence of YES1 (P07947 whole entry, looked up): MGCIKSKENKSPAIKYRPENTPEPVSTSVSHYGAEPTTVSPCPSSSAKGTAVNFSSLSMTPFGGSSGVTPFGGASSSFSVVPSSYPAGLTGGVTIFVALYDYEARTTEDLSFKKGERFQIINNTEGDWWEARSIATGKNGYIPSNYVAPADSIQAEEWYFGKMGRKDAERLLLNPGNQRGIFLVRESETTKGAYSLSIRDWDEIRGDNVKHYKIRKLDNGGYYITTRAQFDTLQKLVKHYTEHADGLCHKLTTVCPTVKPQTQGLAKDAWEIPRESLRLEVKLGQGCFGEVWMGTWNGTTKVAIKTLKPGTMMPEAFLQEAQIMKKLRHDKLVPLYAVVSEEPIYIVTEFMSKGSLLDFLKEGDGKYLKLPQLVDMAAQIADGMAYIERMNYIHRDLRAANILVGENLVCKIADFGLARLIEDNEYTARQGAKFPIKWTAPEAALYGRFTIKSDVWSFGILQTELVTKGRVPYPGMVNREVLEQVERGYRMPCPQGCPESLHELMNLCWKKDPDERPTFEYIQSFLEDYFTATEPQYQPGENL
How it was run: as §1

YIPF4 = YIPF4 (UniProt Q9BSR8)
Sequence of YIPF4 (Q9BSR8 whole entry, looked up): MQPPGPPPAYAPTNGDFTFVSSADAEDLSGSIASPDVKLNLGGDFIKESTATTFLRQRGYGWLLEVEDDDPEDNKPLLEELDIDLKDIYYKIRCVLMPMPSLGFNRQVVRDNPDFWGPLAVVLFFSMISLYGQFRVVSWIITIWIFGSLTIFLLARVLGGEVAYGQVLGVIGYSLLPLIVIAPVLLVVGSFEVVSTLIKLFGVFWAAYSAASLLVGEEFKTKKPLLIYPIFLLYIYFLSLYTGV
How it was run: as §1

YIPF5 isoform 3 = YIPF5 isoform 3 (UniProt Q969M3)
Sequence of YIPF5 isoform 3 (Q969M3 whole entry, looked up, canonical isoform): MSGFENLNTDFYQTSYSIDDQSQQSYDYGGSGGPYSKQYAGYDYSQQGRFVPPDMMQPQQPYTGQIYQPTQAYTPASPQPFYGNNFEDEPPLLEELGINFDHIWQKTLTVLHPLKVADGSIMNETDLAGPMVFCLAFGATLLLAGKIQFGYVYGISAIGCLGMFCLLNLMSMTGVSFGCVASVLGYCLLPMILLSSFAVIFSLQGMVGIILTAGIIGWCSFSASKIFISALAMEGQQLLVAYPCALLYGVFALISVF
How it was run: as §1

YIPF6 = YIPF6 (UniProt Q96EC8)
Sequence of YIPF6 (Q96EC8 whole entry, looked up): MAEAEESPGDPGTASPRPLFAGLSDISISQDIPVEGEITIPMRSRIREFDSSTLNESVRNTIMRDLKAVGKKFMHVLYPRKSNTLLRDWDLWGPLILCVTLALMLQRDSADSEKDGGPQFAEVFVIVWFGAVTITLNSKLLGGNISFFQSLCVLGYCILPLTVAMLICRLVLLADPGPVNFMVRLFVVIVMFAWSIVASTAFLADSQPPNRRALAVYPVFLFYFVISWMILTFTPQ
How it was run: as §1

YLPM1 = YLPM1 (UniProt P49750)
Sequence of YLPM1 (P49750 whole entry, looked up): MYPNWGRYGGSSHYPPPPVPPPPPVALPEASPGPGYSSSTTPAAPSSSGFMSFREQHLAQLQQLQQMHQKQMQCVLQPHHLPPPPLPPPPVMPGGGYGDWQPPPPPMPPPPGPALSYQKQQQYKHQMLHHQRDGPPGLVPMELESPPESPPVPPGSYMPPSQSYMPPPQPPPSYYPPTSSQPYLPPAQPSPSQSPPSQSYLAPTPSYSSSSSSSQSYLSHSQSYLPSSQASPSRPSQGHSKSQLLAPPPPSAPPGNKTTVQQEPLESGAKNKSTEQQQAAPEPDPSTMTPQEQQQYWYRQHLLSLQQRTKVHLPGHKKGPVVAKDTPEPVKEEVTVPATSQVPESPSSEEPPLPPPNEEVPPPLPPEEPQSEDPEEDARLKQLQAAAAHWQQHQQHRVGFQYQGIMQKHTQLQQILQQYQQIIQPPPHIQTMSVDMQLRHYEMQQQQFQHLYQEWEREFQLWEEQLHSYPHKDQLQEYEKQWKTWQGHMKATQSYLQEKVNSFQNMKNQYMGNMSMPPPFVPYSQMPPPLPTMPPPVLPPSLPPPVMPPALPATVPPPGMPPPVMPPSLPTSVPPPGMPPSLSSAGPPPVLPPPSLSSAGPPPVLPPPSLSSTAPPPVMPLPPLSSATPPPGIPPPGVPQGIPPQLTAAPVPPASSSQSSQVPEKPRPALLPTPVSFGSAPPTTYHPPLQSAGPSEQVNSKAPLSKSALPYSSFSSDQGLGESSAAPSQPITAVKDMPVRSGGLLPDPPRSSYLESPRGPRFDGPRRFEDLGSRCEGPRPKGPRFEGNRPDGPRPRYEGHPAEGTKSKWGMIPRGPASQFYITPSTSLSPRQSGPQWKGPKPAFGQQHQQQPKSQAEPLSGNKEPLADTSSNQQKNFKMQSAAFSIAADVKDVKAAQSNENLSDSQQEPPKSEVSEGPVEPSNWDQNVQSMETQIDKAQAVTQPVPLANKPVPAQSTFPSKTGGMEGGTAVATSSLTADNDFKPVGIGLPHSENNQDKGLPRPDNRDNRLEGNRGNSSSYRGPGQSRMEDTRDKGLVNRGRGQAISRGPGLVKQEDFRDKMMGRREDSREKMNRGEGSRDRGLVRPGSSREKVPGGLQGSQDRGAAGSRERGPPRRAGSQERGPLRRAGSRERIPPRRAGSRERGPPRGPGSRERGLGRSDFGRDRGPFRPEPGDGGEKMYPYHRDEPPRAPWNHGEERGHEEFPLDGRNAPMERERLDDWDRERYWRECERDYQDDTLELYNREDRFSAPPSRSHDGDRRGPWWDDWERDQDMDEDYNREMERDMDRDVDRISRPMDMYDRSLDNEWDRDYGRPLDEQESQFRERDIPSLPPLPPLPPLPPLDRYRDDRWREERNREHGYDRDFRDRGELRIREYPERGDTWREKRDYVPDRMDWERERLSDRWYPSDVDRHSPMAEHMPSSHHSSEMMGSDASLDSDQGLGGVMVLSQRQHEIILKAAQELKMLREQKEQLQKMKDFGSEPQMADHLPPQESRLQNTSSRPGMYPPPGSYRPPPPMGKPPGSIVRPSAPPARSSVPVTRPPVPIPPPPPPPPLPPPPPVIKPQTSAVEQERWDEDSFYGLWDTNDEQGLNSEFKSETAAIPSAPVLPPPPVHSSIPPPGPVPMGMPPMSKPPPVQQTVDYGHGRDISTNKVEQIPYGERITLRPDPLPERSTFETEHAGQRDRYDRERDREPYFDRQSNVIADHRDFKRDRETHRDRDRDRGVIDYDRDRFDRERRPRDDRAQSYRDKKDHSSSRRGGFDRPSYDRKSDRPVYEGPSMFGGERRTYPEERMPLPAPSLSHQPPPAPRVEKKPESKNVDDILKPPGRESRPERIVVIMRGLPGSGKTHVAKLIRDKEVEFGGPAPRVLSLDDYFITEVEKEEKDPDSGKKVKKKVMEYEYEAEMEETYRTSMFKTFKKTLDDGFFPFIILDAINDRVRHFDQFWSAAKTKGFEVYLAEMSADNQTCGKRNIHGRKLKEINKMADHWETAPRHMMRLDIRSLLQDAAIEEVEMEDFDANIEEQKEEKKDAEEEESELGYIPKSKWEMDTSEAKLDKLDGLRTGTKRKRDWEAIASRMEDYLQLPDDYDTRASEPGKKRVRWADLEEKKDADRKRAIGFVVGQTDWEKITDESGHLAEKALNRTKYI
How it was run: as §1

YOD1 = YOD1 (UniProt Q5VVQ6)
Sequence of YOD1 (Q5VVQ6 whole entry, looked up): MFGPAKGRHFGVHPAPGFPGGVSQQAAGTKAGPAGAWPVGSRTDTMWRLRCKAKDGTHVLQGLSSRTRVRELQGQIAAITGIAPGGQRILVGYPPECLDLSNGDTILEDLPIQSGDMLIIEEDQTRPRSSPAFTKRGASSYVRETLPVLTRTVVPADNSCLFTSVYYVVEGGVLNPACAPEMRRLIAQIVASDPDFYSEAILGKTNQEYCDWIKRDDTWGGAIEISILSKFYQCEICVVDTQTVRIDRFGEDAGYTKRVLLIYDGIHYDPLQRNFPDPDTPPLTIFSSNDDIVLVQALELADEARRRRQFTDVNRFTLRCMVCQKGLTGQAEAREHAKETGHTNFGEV
How it was run: as §1

YPEL5 = YPEL5 (UniProt P62699)
Sequence of YPEL5 (P62699 whole entry, looked up): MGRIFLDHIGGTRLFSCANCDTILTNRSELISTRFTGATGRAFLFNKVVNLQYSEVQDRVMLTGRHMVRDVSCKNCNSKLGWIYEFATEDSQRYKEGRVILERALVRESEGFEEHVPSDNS
How it was run: as §1

YBX1 [2] = biological target: YBX1 (UniProt C9J5V9)
How it was run: as §1

| Structure (SMILES) | log2 fold change (YAE1) | log2 fold change (YBX1 [1]) | log2 fold change (YES1) | log2 fold change (YIPF4) | log2 fold change (YIPF5 isoform 3) | log2 fold change (YIPF6) | log2 fold change (YLPM1) | log2 fold change (YOD1) | log2 fold change (YPEL5) | log2 fold change (YBX1 [2]) |
| --- | --- | --- | --- | --- | --- | --- | --- | --- | --- | --- |
| CCCS(=O)(=O)Nc1ccc(F)c(C(=O)c2c[nH]c3ncc(Cl)cc23)c1F | -0.037 | -0.137 | -0.217 | -0.01 | -0.096 | 0.004 | 0.047 | 0.033 | -0.127 |  |
| Cc1cccc(-c2[nH]c(C(C)(C)C)nc2-c2ccc3nccnc3c2)n1 | 0.019 | -0.11 | 0.008 | -0.067 | -0.073 | 0.047 | 0.043 | 0.026 | 0.097 | -0.03 |
| Cc1ccc(NC(=O)c2ccc(CN3CC[C@H](N(C)C)C3)c(C(F)(F)F)c2)cc1Nc1nccc(-c2cncnc2)n1 [bafetinib] | 0.013 | 0.146 | 0.049 | -0.045 | -0.028 | -0.169 | 0.083 | -0.07 | 0.064 |  |
| O=C(O)c1ccc2c(c1)nc(Nc1cccc(Cl)c1)c1ccncc12 [silmitasertib] | -0.009 | 0.125 | 0.004 | -0.006 | 0 | 0.02 | -0.009 | 0.021 | 0.116 |  |
| O=C(CCCCCCC(=O)Nc1ccccc1)NO [vorinostat] | 0.044 | -0.056 | 0.069 | -0.046 | 0.156 | -0.035 | 0.024 | 0.033 | 0.028 |  |
| Cc1cc(Nc2cc(CN3CCOCC3)c3nc(C)c(Cc4ccc(Cl)cc4F)n3n2)n[nH]1 [gandotinib] | 0.007 | 0.334 | -0.447 | -0.086 | -0.1 | -0.019 | -0.117 | -0.149 | -0.095 |  |
| C=CC(=O)N1CCC[C@@H](n2nc(-c3ccc(Oc4ccccc4)cc3)c3c(N)ncnc32)C1 [ibrutinib] | -0.008 | 0.103 | 0.188 | 0.009 | -0.005 | -0.001 | -0.117 | -0.016 | 0.054 |  |
| NC(=O)c1ccc2nc(-c3ccc(Oc4ccc(Cl)cc4)cc3)[nH]c2c1 | 0 | -0.033 | 0.049 | -0.039 | 0.012 | 0.005 | 0.033 | 0.019 | -0.021 |  |
| CCN(CCCOc1ccc2c(Nc3cc(CC(=O)Nc4cccc(F)c4)[nH]n3)ncnc2c1)CCOP(=O)(O)O [barasertib] | 0.097 | -0.127 | -0.006 | 0.026 | -0.08 | -0.041 | 0.03 | 0.051 | 0.121 |  |
| CC[C@@H]1C(=O)N(C)c2cnc(Nc3ccc(C(=O)N[C@H]4CC[C@H](N5CCN(CC6CC6)CC5)CC4)cc3OC)nc2N1C(C)C [volasertib] | -0.101 | 0.508 | -0.038 | 0.134 | 0.058 | -0.037 | -0.265 (active) | -0.247 | -0.022 |  |
| COc1cc2nc(-c3cc(F)ccc3O)nc(N[C@@H]3CNC[C@H]3C(C)(C)O)c2cc1OC | 0.125 | -0.054 | -0.052 | -0.094 | 0.13 | 0.043 | 0.1 | 0.018 | 0.096 |  |
| CN1CCC(CNc2ccc3ncc(-c4cccc(OC(F)(F)F)c4)n3n2)CC1 | 0.057 | 0.348 | -0.326 | 0.101 | -0.288 | 0.155 | -0.113 | -0.305 (active) | -0.094 |  |
| CCCCN(Cc1ccc(C(=O)NO)cc1)C(=O)Nc1ccccc1 [Nexturastat A] | 0.564 | 0.231 | 0.142 | 0.021 | 0.091 | -0.011 | 0.046 | -0.011 | -0.144 |  |
| CC[C@@H]1C(=O)N(C)c2cnc(Nc3ccc(C(=O)NC4CCN(C)CC4)cc3OC)nc2N1C1CCCC1 | -0.022 | 0.262 | 0.129 | 0.022 | 0.088 | -0.001 | -0.016 | -0.099 | 0.024 |  |
| CC[C@H](C)[C@H](NC(=O)[C@H]([C@@H](C)CC)N(C)C(C)=O)C(=O)N[C@H](C(=O)N[C@@H](CC(C)C)C(=O)[C@@]1(C)CO1)[C@@H](C)O [epoxomicin] | 0.118 | -0.191 | 0.009 | -0.005 | 0.023 | 0.013 | 0.059 | 0.051 | -0.052 |  |
| c1cc(OCCN2CCCCC2)cc(-c2n[nH]c3ccc(-c4nnc[nH]4)cc23)c1 | -0.001 | -0.156 | -0.235 | -0.051 | -0.043 | 0.036 | 0 | 0.043 | 0.067 |  |
| COc1cc(Nc2ncc3c(n2)-c2ccc(Cl)cc2C(c2c(F)cccc2OC)=NC3)ccc1C(=O)O [alisertib] | -0.065 | -0.066 | -0.211 | -0.134 | -0.009 | 0.419 | 0.017 | 0.19 | 0.086 |  |
| CS(=O)(=O)CCNCc1ccc(-c2ccc3ncnc(Nc4ccc(OCc5cccc(F)c5)c(Cl)c4)c3c2)o1 [lapatinib] | -0.052 | 0.317 | 0.057 | -0.13 | -0.163 | 0.061 | -0.028 | 0.01 | -0.113 |  |
| CCCc1cc(C)[nH]c(=O)c1CNC(=O)c1cc(-c2ccnc(N3CCN(C)CC3)c2)cc2c1cnn2C(C)C | -0.083 | 0.055 | 0.075 | -0.036 | -0.005 | -0.067 | 0.083 | -0.017 | 0.014 |  |
| C[C@@H]1COCCN1c1cc(C2(S(C)(=O)=O)CC2)nc(-c2cccc3[nH]ccc23)n1 | -0.039 | -0.368 | -0.035 | 0.095 | 0.019 | 0.076 | 0.015 | 0.055 | -0.079 |  |
| CN(CCOc1ccc(C[C@@H]2SC(=O)NC2=O)cc1)c1ccccn1 (racemic) [rosiglitazone] | 0.062 | -0.074 | 0.013 | 0.005 | 0.003 | 0.027 | 0.047 | 0.029 | -0.048 |  |
| CNCc1ccc(-c2[nH]c3cc(F)cc4c3c2CCNC4=O)cc1 [rucaparib] | -0.078 | 0.253 | 0.169 | -0.028 | 0 | 0.055 | -0.07 | -0.041 | 0.002 |  |
| COC(=O)N[C@@H](C)CNc1nccc(-c2cn(C(C)C)nc2-c2cc(Cl)cc(NS(C)(=O)=O)c2F)n1 [encorafenib] | 0.007 | 0.041 | 0.242 | -0.038 | 0.012 | -0.042 | 0.052 | 0.02 | -0.001 |  |
| Cc1ccc(NC(=O)c2cccc(N(C)C)c2)cc1NC(=O)c1ccc(O)cc1 | 0.009 | 0.011 | 0.037 | 0.025 | -0.138 | 0.024 | -0.023 | -0.028 | 0.081 |  |
| O=C(CCCCCCNC(=O)c1cnc(N(c2ccccc2)c2ccccc2Cl)nc1)NO [citarinostat] | 0.04 | -0.13 | 0.008 | 0.042 | 0.023 | 0.011 | 0.099 | 0.067 | -0.077 |  |
| Cc1ncc(-c2ccnc(Nc3ccc(S(C)(=O)=O)cc3)n2)n1C(C)C | 0.042 | 0.013 | -0.051 | -0.005 | -0.03 | -0.023 | -0.011 | -0.018 | 0.036 |  |
